HP1b binding inh – HP1-beta chromodomain-methylated histone interaction inhibition; P83916; AlphaScreen HP1-beta / biotin-H3K9me3 peptide binding; Potency, µM (doses to about 114 µM), without a hit: at the top dose activity change, negative = inhibition, hits mostly inhibitors; 390,000 compounds, 0.56% hits; AID 540317; further: nearly all actives have a fitted effect of over 70% in size
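HP1-beta protein (50 nM final) preincubated 30 min at room temperature with biotinylated H3(1-18)K9me3 peptide (50 nM) in PBS pH 7.4, 0.01% Tween-20, then compound added for 30 min. AlphaScreen streptavidin donor/nickel chelate acceptor beads (10 ug/mL final), 30 min dark, luminescence read.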
JMJD2A Tudor – blocks the human JMJD2A Tudor domain; Potency, µM (series often up to 114 µM), without a hit: at the highest dose activity change, negative = inhibition, hits mostly inhibitors; AlphaScreen JMJD2A-Tudor / H3K4me3 peptide binding; 390,000 compounds, 4.4% hits; AID 504339; further: on the % scale 0 is the no-effect control and ±100 the full control effect; nearly all actives have a fitted effect of over 50% in size
BAZ2B block – blocks human BAZ2B; Q9UIF8; AlphaScreen BAZ2B-H3K14Ac peptide displacement; Potency, µM (highest dose often 114 µM), for inactives: at the top dose activity change, negative = inhibition, most hits filed as inhibitors; 360,000 compounds, 4.4% hits; further: on the % scale 0 is the no-effect control and ±100 the full control effect; nearly all actives have a fitted effect of over 60% in size
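Inhibition is scored as reduced AlphaScreen emission. The BAZ2B/b-H3(5-23)K14Ac complex (50 nM each) in PBS pH 7.4, 0.01% Tween-20 meets compound (up to 110 uM) for 30 min at RT before bead addition.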
Sfp inh – inhibitors of Bacillus subtilis Sfp phosphopantetheinyl transferase. Q9F4F7. Biochemical Sfp PPTase activity, qHTS. Potency, µM, without a hit: largest response in the series, negative = inhibition, usual class: inhibitors. 310,000 compounds, 3.5% hits. AID 1490;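 further: the enzyme is Sfp with the accession as filed and its product quenches rhodamine fluorescence; 0% = enzyme reaction without inhibitor and -100% = no enzyme wells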
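Buffer: 50 mM Hepes-Na pH 7.6, 10 mM MgCl2, 0.01% Nonidet P-40, 0.01% BSA. Enzyme 15 nM, pre-exposed to compound 15 min; substrates then added and fluorescence change tracked over 30 min.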
G9a inh – G9a (human) methyltransferase inhibition. Potency, µM (highest dose often 102 µM), without a hit: at the top dose activity, negative = inhibition, most hits filed as inhibitors. Q96KQ7. 350,000 compounds, 8.8% hits. G9a H3K9 monomethylation, AlphaScreen, 2 h. AID 504332; further: on the % scale 0 is the no-effect control and ±100 the full control effect; nearly all actives have a fitted effect of over 75% in size
Target sequence (Q96KQ7 913-1193 limits assumed): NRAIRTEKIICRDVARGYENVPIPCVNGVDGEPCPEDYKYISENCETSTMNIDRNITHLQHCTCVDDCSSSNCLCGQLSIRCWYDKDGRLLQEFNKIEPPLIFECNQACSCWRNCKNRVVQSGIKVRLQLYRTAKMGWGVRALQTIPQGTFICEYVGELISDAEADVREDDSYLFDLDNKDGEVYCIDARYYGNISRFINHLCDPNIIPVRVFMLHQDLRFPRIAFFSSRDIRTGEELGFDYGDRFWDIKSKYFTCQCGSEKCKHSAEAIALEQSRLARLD
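Quantitative HTS format: methyltransferase activity on a biotin-tagged H3K9 peptide is measured by AlphaScreen, using a rabbit anti-monomethyl-H3K9 antibody with streptavidin donor and anti-IgG acceptor beads. Final levels are 20 nM enzyme, 500 nM peptide, 20 uM SAM; 2 h RT.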
* = called active by the depositor; ? = inconclusive; nt = not tested or not shown; [ ] = remark or other dose. Rows were chosen to be rich in hits. Some 12% of all compounds tested hit in one or more screens of this group. The call rests on the fitted dose curve; in most records, active means well fitted curve in the direction sought with a large enough effect; inconclusive means small, poorly fitted or top-dose-only effect, or another doubt; inactive means no such curve, though single readings can be large; an effect the other way counts as inactive or inconclusive. Potency means the concentration at half of the fitted maximal effect.

SMILES | HP1b binding inh | JMJD2A Tudor | BAZ2B block | Sfp inh | G9a inh
CC(C)CNC(=O)C(=O)NNC(=O)c1ccco1 | 11.8% | -13.5%[11.4 µM] | ? | 4.0% | 11.2µM*
CCOc1ccc(C(=O)C(C)OC(=O)C2CCN(c3ccc(C(F)(F)F)cn3)CC2)cc1 (stereo not drawn) | 68.2% | 25.5% | 15.6% | nt | 56.2µM*
Cc1ccc(NC(=O)C2CCC(CNc3c(N4CCC(C)CC4)c(=O)c3=O)CC2)cc1F (stereo not drawn) | 24.4% | -23.3% | -2.6% | 5.3% | nt
O=C(O)C1CCN(C(=O)c2ccccc2Cl)CC1 | 35.6% | 0.0% | -1.9% | 2.5% | 2.6%[59 µM]
c1coc(CSSCc2ccco2)c1 | ? | 56.2µM* | -4.0% | nt | 20.2%[2.33 µM]
CC(=O)c1ccccc1NS(=O)(=O)c1cccc2nsnc12 | ? | ? | 50.1µM* | 1.8% | 50.1µM*
Cc1cc(C)nc(SCC(=O)NCc2ccco2)n1 | -7.7% | -24.3% | 0.2% | ? | 44.7µM*
O=C(O)c1ccccc1NS(=O)(=O)c1ccc(N/N=C/c2ccc(O)c(O)c2)c([N+](=O)[O-])c1 | 14.1µM* | 28.2µM* | nt | nt | nt
Cc1nc2sc3c(=O)[nH]nnc3c2c(C)c1Br | 13.1% | -2.9% | 17.4% | -0.7% | 4.1%[0.501 µM]
COc1ccccc1C(=O)N(CCN(C)C)c1nc2cc(C)cc(C)c2s1 | 3.1% | ? | nt | 1.7% | ?
Cc1ccc2cc(C)c3nnc(SCc4ccc(C(=O)O)cc4)n3c2c1C | 26.7% | 39.8µM* | ? | -6.8% | nt
Cc1cccc(-c2n[nH]c(=S)n2-c2ccccc2)c1[N+](=O)[O-] | 23.4% | 35.5µM* | 4.7% | 1.6% | 2.24µM*
O=C1CC(Sc2nnc(-c3ccccc3O)o2)C(=O)N1c1ccccc1 (stereo not drawn) | 4.9% | ? | ? | 56.2µM* | 7.94µM*
O=C(c1ccco1)N1N=C(c2cccs2)CC1c1ccc(F)cc1 (stereo not drawn) | 28.3% | -13.7% | -3.0% | 56.2µM* | -28.8%[59 µM]
COC(=O)c1c(C)[nH]c(C)c1-c1ccccc1Cl | -20.7% | ? | ? | -1.3% | -18.0%[2.33 µM]
